The results in this text go back to PubChem BioAssay AID743314 (Broad Institute, 2014).

SMILES strings stand for the structures. Potency and affinity values are given separately. Inconclusive results are not listed. Entries that show only a call come without a potency. The source made the active and inactive calls.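 The calls were made as follows: active = fitted half-maximal concentration no higher than twice the top tested dose, in every repeat run; inconclusive = repeat runs disagree, poor fit, or flat partial inhibition; inactive = the rest.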

Endoplasmic reticulum aminopeptidase 1 (Homo sapiens), sequence (Q9NZ08 whole entry, looked up): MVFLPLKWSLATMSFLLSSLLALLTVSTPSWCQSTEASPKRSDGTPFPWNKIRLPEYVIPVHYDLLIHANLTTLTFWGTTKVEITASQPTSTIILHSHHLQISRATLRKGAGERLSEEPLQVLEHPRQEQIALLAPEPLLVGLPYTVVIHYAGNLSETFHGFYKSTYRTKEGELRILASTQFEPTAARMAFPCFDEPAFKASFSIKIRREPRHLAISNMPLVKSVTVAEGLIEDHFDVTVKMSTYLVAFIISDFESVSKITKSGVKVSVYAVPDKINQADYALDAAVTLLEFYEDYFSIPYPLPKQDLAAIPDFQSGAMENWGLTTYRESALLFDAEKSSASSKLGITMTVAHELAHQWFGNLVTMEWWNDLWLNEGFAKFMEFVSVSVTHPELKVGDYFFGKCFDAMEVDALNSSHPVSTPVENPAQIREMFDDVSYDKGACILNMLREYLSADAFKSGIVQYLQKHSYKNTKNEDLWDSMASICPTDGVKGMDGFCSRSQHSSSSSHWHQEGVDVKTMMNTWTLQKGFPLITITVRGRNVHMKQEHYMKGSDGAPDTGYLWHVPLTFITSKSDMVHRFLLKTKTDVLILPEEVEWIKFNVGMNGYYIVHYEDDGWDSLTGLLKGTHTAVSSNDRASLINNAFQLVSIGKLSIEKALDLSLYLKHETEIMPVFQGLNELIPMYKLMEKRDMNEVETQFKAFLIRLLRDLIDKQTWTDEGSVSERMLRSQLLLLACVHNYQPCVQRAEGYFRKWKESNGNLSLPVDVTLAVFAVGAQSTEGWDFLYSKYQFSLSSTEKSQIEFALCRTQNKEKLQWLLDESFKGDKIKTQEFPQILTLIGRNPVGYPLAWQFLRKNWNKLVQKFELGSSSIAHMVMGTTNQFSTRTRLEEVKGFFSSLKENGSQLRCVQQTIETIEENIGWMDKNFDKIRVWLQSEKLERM

The assay concerns the target Endoplasmic reticulum aminopeptidase 1 (Homo sapiens) (UniProt Q9NZ08). In words: ERAP1 aminopeptidase inhibitors, dose response, biochemical, cherry-pick, set 2, plate reader (AID 743314). To be noted: Recombinant ERAP1, Leu-AMC fluorescence, 60 min; series mostly up to 11 µM.
For the compound `CCOCc1c(C(=O)Nc2ccc(OC)nc2)oc2ccccc12`, the result was inactive.
For `COc1ccccc1CN1[C@H](CO)[C@@H](c2ccccc2)C12CN(C(=O)c1ccccn1)C2`, the outcome was inactive.
On to `CCCCCCc1c(C)c2ccc(OCC(=O)N[C@@H](Cc3ccccc3)C(=O)O)cc2oc1=O`, for which the result was inactive.
